Screening data from PubChem BioAssay.
Sampled rows, rich in hits. Any-hit rate of the full collection: about 3.2%.
GLP1R cytotox – cytotoxicity in counter-screen for GLP-1R inverse agonists; HEK293 cAMP-luciferase reporter cells, luminescence, 24 h; actives 0.13% (n = 410,000); Potency, µM (highest dose often 38.3 µM), actives largely listed as inhibitors;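 also: loss of luciferase light is scored as toxicity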
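Quantitative HTS format, 1536 wells, 200 cells/uL seeded. Compounds: 23 nL, 24 h, 37 °C. Detection: luciferase reagent, luminescence at 12 min RT; decreased signal taken as cytotoxic.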
GLP1R ag – agonists of human GLP-1 receptor; P43220; HEK293 GLP-1R CRE-luciferase, luminescence, 4-6 h; cells express a hypersensitive GLP-1R form; Potency, µM (series often up to 45.6 µM), most hits filed as activators; actives 0.007% (n = 380,000); AID 624172
Target sequence (P43220 whole entry, looked up): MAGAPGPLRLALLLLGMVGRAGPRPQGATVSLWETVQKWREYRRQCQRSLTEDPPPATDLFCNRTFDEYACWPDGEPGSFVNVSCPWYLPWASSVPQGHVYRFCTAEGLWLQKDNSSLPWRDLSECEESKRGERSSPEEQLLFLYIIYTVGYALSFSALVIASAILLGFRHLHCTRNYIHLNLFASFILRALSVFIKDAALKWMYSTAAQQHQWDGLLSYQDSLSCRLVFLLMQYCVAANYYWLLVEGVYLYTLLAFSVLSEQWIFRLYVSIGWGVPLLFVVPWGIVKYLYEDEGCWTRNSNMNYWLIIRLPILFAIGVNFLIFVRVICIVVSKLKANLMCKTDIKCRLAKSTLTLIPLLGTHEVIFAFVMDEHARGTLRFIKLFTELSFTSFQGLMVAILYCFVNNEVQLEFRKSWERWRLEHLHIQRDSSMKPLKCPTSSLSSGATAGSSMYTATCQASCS
GLP-1R inv ag – acts as inverse agonist at human GLP-1 receptor; AID 624417; HEK293 GLP-1R CRE-luciferase, luminescence, 24 h; GLP-1R form is constitutively active; Potency, µM (highest dose often 38.3 µM), usual class: inhibitors; actives 1.6% (n = 410,000); P43220; also: nearly all actives have a fitted effect of over 55% in size
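Assay principle: reduced luminescence from a cAMP-responsive reporter in HEK293 cells co-expressing a constitutively active GLP-1R. Conditions: 24 hr compound incubation, 37 deg C, 5% CO2.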
ClpP mod – qHTS Assay for Activators of ClpP | ATP-dependent Clp protease proteolytic subunit (Bacillus subtilis (strain 168)), P80244 | purified B. subtilis ClpP, FRET peptide cleavage, 20 min | Potency, µM (series often up to 57.5 µM) | actives 1.9% (n = 340,000) | AID 651965, 2013; active = well fitted falling curve with a large enough effect; inconclusive = small, poorly fitted or top-dose-only effect; inactive = no such curve, though single readings can be large or run the other way; also: the source files actives as falling curves though it sought activators and does not explain the sign; nearly all actives have a fitted effect of over 65% in size
Target sequence (P80244 whole entry, looked up): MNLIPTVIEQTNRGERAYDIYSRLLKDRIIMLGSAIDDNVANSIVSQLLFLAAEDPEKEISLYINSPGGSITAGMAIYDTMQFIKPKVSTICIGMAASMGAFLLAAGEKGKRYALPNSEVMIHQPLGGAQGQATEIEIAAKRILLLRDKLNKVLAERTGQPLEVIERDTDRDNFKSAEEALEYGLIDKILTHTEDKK
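Purified B. subtilis ClpP, 10 microg/mL final in Tris/HCl pH8 with KCl, BSA, glycerol and Tween-20, cleaved an Abz/nitrotyrosine-quenched decapeptide. Fluorescence (ex 320, em 430) was read at 0 and 20 min at room temperature. Delta was normalized to 5.8 microM ADEP and DMSO/no-enzyme controls.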
Large screens that a line does not name were inactive. Unless noted, calls follow the shape of the dose curve; as a rule, active = well fitted curve in the direction sought with a large enough effect; inconclusive = small, poorly fitted or top-dose-only effect, or another doubt; inactive = no such curve, though single readings can be large; an effect the other way counts as inactive or inconclusive.

CCOC(=O)c1sc(Nc2nc3c(F)cccc3s2)cc1C	ClpP mod 8.9µM
COc1cccc(C(=O)Nc2ccccc2N2CCCC2)c1	none
O=C(Nc1nccs1)c1cccnc1Cl	none
CCCCCc1ccc(-c2nnc(N)s2)cc1	none (no result: ClpP mod)
Cc1ccccc1Nc1nc(-c2ccccc2)c(C(=O)Nc2cccnc2)s1	GLP-1R inv ag inconclusive
COC(=O)C1=C(C)N(Cc2ccc(C)cc2)C(=O)/C1=C\c1cc(OC)c(OC)c(OC)c1	GLP-1R inv ag 4.5µM (no result: ClpP mod)
Cc1cc(C(Br)(Br)Br)nc2ccccc12	none (no result: GLP1R cytotox, GLP1R ag, GLP-1R inv ag)
CCN(CC(=O)NCc1cccs1)C(=O)/C=C/c1cc(OC)c(OC)c(OC)c1	ClpP mod 16µM
Cc1ccc2c(CNCc3cccs3)c(C(=O)O)n(Cc3ccc(F)cc3)c2c1	GLP1R cytotox inconclusive, GLP-1R inv ag inconclusive
CC(Oc1ccc(F)cc1)C(=O)Nc1nc(-c2ccccn2)cs1 (centres undefined)	GLP1R cytotox inconclusive, GLP-1R inv ag 10µM (no result: ClpP mod)
N=C(N)c1ccc(OCCCOc2ccc(C(=N)N)cc2Br)c(Br)c1	none (no result: GLP1R cytotox, GLP-1R inv ag, ClpP mod)
O=C(CNC(=O)c1ccc(Br)o1)NNC(=O)c1ccc(Cl)cc1	ClpP mod 22µM
Cc1ccc(-c2nc3ncccc3o2)cc1NC(=O)CC(C)C	ClpP mod 11µM
COc1ccc(C2C(C(=O)N3CCOCC3)=C(C)NC3=C2C(=O)CC(C)(C)C3)c(OC)c1 (centres undefined)	ClpP mod 16µM
Cc1cc(C(F)(F)F)nc(SCC(=O)Nc2cc(C)on2)n1	none
Cc1cn2c(=O)cc(COc3cccc(NC(=O)c4ccc(C(C)(C)C)cc4)c3)nc2s1	ClpP mod 28µM (no result: GLP1R ag)
CCCc1cc(N2CCOCC2)n2nc(C)c(-c3ccccc3)c2n1	none
O=[N+]([O-])c1ccc(N/N=C2/CCCCC2c2ccccn2)cc1 (centres undefined)	GLP-1R inv ag 1.3µM (no result: ClpP mod)
COc1cc2ccccc2cc1C(=O)N(CCN(C)C)c1nc2c(C)cccc2s1	GLP-1R inv ag inconclusive
COc1ccc(Nc2cc(C)c3c(O)cccc3n2)cc1	GLP-1R inv ag 13µM
Cc1ccc(OCC(O)CNC2CCCC2)c(C)c1 (centres undefined)	GLP-1R inv ag inconclusive
Cc1cccc2[nH]c3c(N4CCN(C(=O)c5ccco5)CC4)ncnc3c12	GLP1R cytotox inconclusive, ClpP mod 32µM
Cc1cccc(N2CCN(C(=O)c3ccc(CS(=O)Cc4ccc(Cl)cc4)o3)CC2)c1C (centres undefined)	GLP-1R inv ag 10µM
O=C(Cn1cc(SCc2ccccc2F)c2ccccc21)N1CCCCC1	none (no result: GLP1R ag)
CCCOc1ccc(N2C(=O)CC(N(Cc3ccc(OC)cc3)C(=S)Nc3ccccc3)C2=O)cc1 (centres undefined)	GLP-1R inv ag inconclusive
COc1ccc(-c2nc(Cn3c(SCc4ccc(F)cc4)nc4cccnc43)c(C)o2)cc1	none (no result: GLP1R ag)
O=C(Nc1ccc2c(c1)OCCO2)c1cc2sccc2n1Cc1ccc(F)cc1	GLP-1R inv ag 5.6µM, ClpP mod inconclusive
CCOC(=O)c1cnn(-c2ccc(OC)cc2)c1C1CCN(C(=O)OC(C)(C)C)CC1	GLP-1R inv ag inconclusive
CCCCc1ccc(Nc2cc(C)nc(-n3nc(C)cc3C)n2)cc1	GLP-1R inv ag inconclusive (no result: GLP1R ag)
O=C(CCCSc1nc2ccccc2[nH]1)NC(c1ccccc1)c1ccccc1	GLP-1R inv ag 8.91µM
CN(C)Cc1cc(C(F)(F)F)ccc1C(O)(c1ccccc1)c1ccccc1	GLP1R cytotox inconclusive, GLP-1R inv ag 8.9µM
Cc1ccc(C)c(NC(=O)C(Cc2ccccc2)n2cccc2)c1 (centres undefined)	GLP-1R inv ag 10µM (no result: GLP1R ag)
Cc1noc(C)c1-c1ccc(C(=O)Nc2ccc(C(C)C)cc2)c2occc12	GLP-1R inv ag 4.47µM, ClpP mod inconclusive
CCC(=O)N/C(N)=N/c1nc(C)c2cc(OC)ccc2n1	ClpP mod 3.16µM
CC(C)c1nn2c(=O)cc(COC(=O)c3ccc(NC(=O)CCc4ccccc4)cc3)nc2s1	none (no result: GLP1R ag)
O=C(CNc1cccc2ccccc12)c1ccc([N+](=O)[O-])cc1	ClpP mod 5.6µM
COc1ccccc1-c1nc(C(N)=O)c2[nH]c(=O)n(-c3cccc(C)c3)c2n1	ClpP mod 20µM
CCn1ncc(CN2CCCC(C(=O)Nc3cccc(-c4cc5ccccc5[nH]4)c3)C2)c1C (centres undefined)	GLP1R cytotox inconclusive, GLP-1R inv ag 3.5µM, ClpP mod inconclusive
Cc1[nH]c(C(=O)O)c(C#N)c1C(=O)c1ccccc1	none
CCN(c1ccccc1)C(CNS(=O)(=O)c1ccccc1)c1ccccc1 (centres undefined)	GLP-1R inv ag 10µM (no result: GLP1R ag)
CCc1ccc(S(=O)(=O)c2cn(CC(=O)Nc3ccc(F)c(Cl)c3)c3ccccc3c2=O)cc1	GLP-1R inv ag inconclusive
CCc1nn(CC(=O)NC2CC2)c(=O)c2cc3c(OC)cccc3n12	none (no result: GLP1R ag)
COc1cc2cc(C(=O)O)[nH]c2c(OC)c1OC	ClpP mod 28µM
CCc1ccc(S(=O)(=O)c2nnn3c2nc(N2CCCC2)c2sccc23)cc1	ClpP mod inconclusive (no result: GLP1R ag)
CC1(C(=O)NCc2cccc(C(F)(F)F)c2)CCN1C1Cc2ccccc2C1 (centres undefined)	GLP-1R inv ag 13µM
Cc1ccc(S(=O)(=O)Cc2ccc(C(=O)NCCc3ccc(Cl)cc3)o2)cc1	GLP-1R inv ag 10µM
CC(C)(C)NC(=O)c1ccc2nccnc2c1	none
COC(=O)c1c(NC(=O)c2cc(=O)c3cc(C)cc(C)c3o2)sc2c1CCC2	none (no result: GLP1R ag)
COc1ccc(-c2cnc3n2CCCCC3)cc1	none
CC1=C(C(=O)Nc2cccc(C(F)(F)F)c2)C(c2ccccn2)n2ncnc2N1 (centres undefined)	none
Clc1ccc2[nH]c3c(c2c1)CCc1cn[nH]c1-3	GLP-1R inv ag inconclusive, ClpP mod 28µM
O=C(CC1N=C2c3ccccc3N=C(SCC(=O)Nc3ccc(F)cc3)N2C1=O)NCc1ccco1 (centres undefined)	none (no result: GLP1R ag)
CCCCn1c(N)c(N(CCOC)C(=O)c2ccc(Cl)c(S(=O)(=O)N3CCCCC3)c2)c(=O)[nH]c1=O	ClpP mod 31.6µM
Cc1ccc(NS(=O)(=O)c2cc([N+](=O)[O-])ccc2NNC(=S)Nc2cc(C)ccc2C)c(C)c1	GLP1R cytotox 11µM, GLP-1R inv ag inconclusive
CN(Cc1ccccc1N1CCCC1)C(=O)c1cc2cc(Cl)ccc2o1	GLP-1R inv ag inconclusive
CCOc1ccc(NC(=O)c2cc(S(=O)(=O)NC3CCCCCC3)ccc2F)cc1	GLP-1R inv ag inconclusive (no result: GLP1R ag)
COc1ccc(-c2nc(C)c(CCNC(=O)c3ccc(F)c(F)c3)s2)cc1	GLP-1R inv ag inconclusive
Cc1ccc(Cc2c(-c3ccc(C)cc3)nc3cc(C)ccn23)cc1	GLP1R cytotox inconclusive, GLP-1R inv ag inconclusive
Cc1cccn2c(=O)c(/C=C(\C#N)C(=O)NC3CCS(=O)(=O)C3)c(N3CCC(C)CC3)nc12 (centres undefined)	ClpP mod inconclusive
COc1ccc2[nH]c(=O)c(CN(c3ccc(C)c(C)c3)S(C)(=O)=O)cc2c1	none (no result: ClpP mod)
